The source of these data is PubChem BioAssay (NCI).

Structures are written as SMILES. This is part of a sample that, as a whole, favours compounds with a hit. Of some 83,000 tested, about 20% had one in any assay.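 Interpretation: 100, growth as untreated; towards 0, rising growth inhibition; 0, no net growth; 0 to -100, cell death. Compounds scoring below 10 were considered active.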 A number with no mark means an inactive call. The source made the active and inactive calls.

Test systems include DU-145 prostate; K-562 leukemia; MALME-3M melanoma; MDA-MB-231 breast; RXF 393 renal; SF-268 CNS; SF-295 CNS; SF-539 CNS; M14 melanoma.
Holding throughout (experiment): NCI-60 one-dose screen, 48 h (100 = growth as untreated, 0 = no growth, -100 = all killed)
Holding throughout (settings): 10 µM unless noted

For `Cc1ccc(-c2csc3nc(C)c(CCCl)c(=O)n23)cc1`, the growth with DU-145 prostate was 104%; in the assay with K-562 leukemia it was 95%; with MALME-3M melanoma it was 107%; in the assay on MDA-MB-231 breast it was 79.9%; with RXF 393 renal, 106%; with SF-268 CNS, 91.4%. In addition, the growth was 104% in the assay on SF-295 CNS, 108% in the assay on SF-539 CNS and 103% in the assay with M14 melanoma.
On to `C[N+](C)(C)c1ccc(CC2c3ccccc3-c3ccccc32)cc1`, for which the growth in the assay with DU-145 prostate was 101%; in the assay on K-562 leukemia it was 70.6%; with MALME-3M melanoma, 74.9%; in the assay on MDA-MB-231 breast, 74.7%; in the assay on RXF 393 renal, 103%; in the assay with SF-268 CNS, 42.4%. Further, the growth in the assay on SF-295 CNS is 79.1%; in the assay on SF-539 CNS, 25.5%; in the assay on M14 melanoma, 75.4%.
For the compound `CCSc1nnc(NC(=O)Cc2ccc(Cl)cc2)s1`, the growth with DU-145 prostate was 105%; with K-562 leukemia, 89.4%; in the assay on MALME-3M melanoma it was 105%; with MDA-MB-231 breast it was 114%; in the assay on RXF 393 renal, 20.6%; in the assay with SF-268 CNS, 110%. The figures for the growth in the assay on SF-295 CNS, with SF-539 CNS and in the assay with M14 melanoma were 98.3%, 97.4% and 107%, respectively.
As for `NC(=O)NNC(=O)c1ccccc1`, the growth in the assay on DU-145 prostate is 115%; with K-562 leukemia it was 103%; with MALME-3M melanoma, 110%; with MDA-MB-231 breast it was 113%; with RXF 393 renal, 113%; in the assay with SF-268 CNS, 107%. In addition, the growth in the assay with SF-295 CNS is 106%; in the assay on SF-539 CNS, 107%; with M14 melanoma, 107%.
`CC(Br)C(O)c1cc2c(cc1Br)OCO2` (stereo not given): the growth was 109% in the assay with DU-145 prostate; 101% with K-562 leukemia; 109% in the assay on MALME-3M melanoma; 111% in the assay with MDA-MB-231 breast; 104% with RXF 393 renal; 104% with SF-268 CNS. In addition, the values for the growth with SF-295 CNS, in the assay on SF-539 CNS and in the assay with M14 melanoma were 110%, 105% and 96%, respectively.
For the compound `CC1(C)OC2COC3(C(=O)O)OC(C)(C)OC3C2O1` (stereo not given), the growth with DU-145 prostate was 108%; with K-562 leukemia, 101%; in the assay on MALME-3M melanoma it was 109%; in the assay on MDA-MB-231 breast, 88.3%; in the assay on RXF 393 renal, 111%; in the assay on SF-268 CNS it was 95.9%. Besides, the results for the growth in the assay on SF-295 CNS, with SF-539 CNS and in the assay on M14 melanoma were 103%, 101% and 99.9%, respectively.
As to `O=S(=O)(NCCCNc1cc(-c2cn(-c3ccccc3)nc2-c2cccc(O)c2)ccn1)c1cccc2ccccc12`, the growth with DU-145 prostate is 49.7%; in the assay on K-562 leukemia it was 1.39% (active); with MALME-3M melanoma, -1.89% (active); with MDA-MB-231 breast it was 4.29% (active); in the assay with RXF 393 renal, 32.1%; in the assay on SF-268 CNS, 39.9%. Besides, the growth with SF-295 CNS was -19.9% (active); with SF-539 CNS, 33.3%; in the assay on M14 melanoma, 28.2%.
As for `CCCCCCOc1ccc(C2(Cl)c3ccccc3N(C)c3ccccc32)cc1`, the growth in the assay on DU-145 prostate is 55.7%; in the assay with K-562 leukemia, 48.8%; in the assay on MALME-3M melanoma, -21.5% (active); in the assay with MDA-MB-231 breast it was 32.7%; with RXF 393 renal it was 57%; with SF-268 CNS, 49.5%. The growth with SF-295 CNS is 28.9%; in the assay with SF-539 CNS, 89.3%; in the assay on M14 melanoma, 12.9%.
`CNC(=O)c1cc(Oc2ccc3c(c2)sc2nc(-c4ccc(Cl)cc4)cn23)ccn1`: the growth was 96.3% in the assay on DU-145 prostate; 85.8% with K-562 leukemia; 72.7% in the assay with MALME-3M melanoma; 77% with MDA-MB-231 breast; 83.5% in the assay with RXF 393 renal; 63.3% in the assay on SF-268 CNS. In addition, the growth is 80.1% with SF-295 CNS, 76% in the assay with SF-539 CNS and 94.7% with M14 melanoma.
Take `CCSc1nnc(NC(=O)COc2ccc(Cl)cc2C)s1`: the growth in the assay with DU-145 prostate is 106%; with K-562 leukemia, 103%; in the assay on MALME-3M melanoma, 106%; in the assay with MDA-MB-231 breast it was 111%; with RXF 393 renal, 89.3%; in the assay with SF-268 CNS, 110%. The growth was 94.2% in the assay with SF-295 CNS, 103% in the assay with SF-539 CNS and 105% in the assay with M14 melanoma.
For the compound `Nc1ccccc1C#C/C=C\C#Cc1cccc(O)c1`, the growth with DU-145 prostate is 73.1%; with K-562 leukemia, 30.9%; in the assay on MALME-3M melanoma it was 51.6%; in the assay on MDA-MB-231 breast it was 39.7%; in the assay with RXF 393 renal, 59%; in the assay with SF-268 CNS it was 65.3%. In addition, the growth in the assay on SF-295 CNS is 40.2%; in the assay on SF-539 CNS, 42.9%; in the assay on M14 melanoma it was 31.5%.
Consider `Nc1nc(N)c2nc(CNc3ccc(C(=O)CC(CCC(=O)O)C(=O)O)cc3)cnc2n1` (stereo not given), for which the growth in the assay with DU-145 prostate was 28.9%; in the assay on K-562 leukemia, 58.3%; in the assay on MALME-3M melanoma it was 111%; in the assay on MDA-MB-231 breast it was 101%; with RXF 393 renal, 19.3%; with SF-268 CNS it was 29.7%. The results for the growth in the assay on SF-295 CNS, in the assay with SF-539 CNS and in the assay on M14 melanoma were 37.8%, 20.5% and 27.1%, respectively.
Turning to `CCO/C=N/NC(=O)c1ccncc1`, the growth with DU-145 prostate is 105%; in the assay on K-562 leukemia, 108%; in the assay on MALME-3M melanoma it was 106%; with MDA-MB-231 breast it was 109%; in the assay with RXF 393 renal it was 109%; in the assay with SF-268 CNS, 101%. The growth is 116% in the assay with SF-295 CNS, 111% in the assay on SF-539 CNS and 114% in the assay on M14 melanoma.
Turning to `Cc1ccc2nc(-c3c(N)n[nH]c3CCCO)[nH]c(=O)c2c1`, the growth with DU-145 prostate is 121%; in the assay with K-562 leukemia, 102%; in the assay on MALME-3M melanoma it was 137%; in the assay with MDA-MB-231 breast it was 99.5%; in the assay with RXF 393 renal it was 167%; in the assay on SF-268 CNS, 104%. Also, the growth was 114% in the assay with SF-295 CNS, 96.4% in the assay on SF-539 CNS and 102% in the assay on M14 melanoma.
Regarding `CC(=O)c1cc(C(=O)c2ccc3c(c2)Sc2ccccc2N3)c2cc(C)ccn12`, the growth was 0.638% (active) in the assay with DU-145 prostate; 5% (active) with K-562 leukemia; 68.2% with MALME-3M melanoma; 3.24% (active) in the assay with MDA-MB-231 breast; 49.3% with RXF 393 renal; 22.1% in the assay with SF-268 CNS. Further, the values for the growth with SF-295 CNS, with SF-539 CNS and with M14 melanoma were -1.7% (active), -32.5% (active) and 17.2%, respectively.
